# MITF primary: human MITF inhibition, primary screen | 0.91% of 650,000 active | AID 1259374 | AlphaScreen MITF homodimerization, bead proximity signal | O75030 | inhibition, % at 2.6 µM; in the data active = inhibition above about 50%;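 also: 0% = vehicle wells with protein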
# Target sequence (O75030 whole entry, looked up): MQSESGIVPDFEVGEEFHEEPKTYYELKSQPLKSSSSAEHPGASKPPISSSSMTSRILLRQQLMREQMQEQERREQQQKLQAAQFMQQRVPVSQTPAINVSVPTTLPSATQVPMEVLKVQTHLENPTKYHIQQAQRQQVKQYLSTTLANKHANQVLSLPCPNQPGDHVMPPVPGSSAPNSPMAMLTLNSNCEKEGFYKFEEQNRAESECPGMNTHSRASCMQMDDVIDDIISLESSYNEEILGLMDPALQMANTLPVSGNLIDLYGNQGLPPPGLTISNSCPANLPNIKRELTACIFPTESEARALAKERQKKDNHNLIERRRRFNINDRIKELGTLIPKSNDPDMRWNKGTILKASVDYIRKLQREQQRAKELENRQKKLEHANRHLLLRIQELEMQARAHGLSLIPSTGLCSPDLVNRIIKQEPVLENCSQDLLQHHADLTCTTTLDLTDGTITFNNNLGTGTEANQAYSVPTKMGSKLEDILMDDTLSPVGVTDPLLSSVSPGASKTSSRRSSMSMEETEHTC
# FBW7 activator: human FBW7 E3 ligase activation, primary screen; normalized activity (activation), % at 26.1 µM; 0.13% of 650,000 active; AlphaScreen FBW7–phospho-cyclin E peptide binding, activator screen; in the data active = normalized activity above about 1.9%;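 also: purified mutant Fbw7 with reduced substrate affinity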
# GPR151 activ: activators of human GPR151; 1% of 650,000 active; activation, % at 11.2 µM; PathHunter beta-arrestin GPR151 cells, luminescence; Q8TDV0; in the data active = activation above about 4.9%;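 also: 0% = median of compound wells and 100% = cells with positive control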
# TEAD-YAP block: TEAD-YAP interaction inhibition; inhibition, % at 9.12 µM; 1.4% of 640,000 active; HEK-TIYL cells, TEAD-Gal4/YAP UAS-luciferase luminescence; in the data active = inhibition above about 32%;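 also: 0% = median of test compound wells and 100% = reference inhibitor wells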
# GPR151 confirm: human GPR151 activation, confirmation screen. shares compounds with GPR151 activ. GPR151 PathHunter beta-arrestin cells, luminescence, 90 min; % of EA-reagent control over plate median. activation, % at 11.2 µM. 6,700 tested, under 10 active;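 active = mean percent activation across replicates above the confirmation screen cutoff of 4.91%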
# GPR119 counter: counter-screen for GPR151 activators: effect on human GPR119. shares compounds with GPR151 activ. GPR119 PathHunter beta-arrestin cells, luminescence, 90 min; 0 = compound-well median, 100 = enzyme-acceptor control. activation, % at 11.2 µM. 0.3% of 6,700 active. AID 1508611;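 active = mean percent activation in the counterscreen above 29.09%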;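 also: counterscreen on off-target GPR119 to flag nonselective hits from the GPR151 activator screen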
# Starred values were filed as active, the others as inactive; . = no result given. Shown are actives, neighbours in structure and some others; about 3.5% of the full set was active somewhere.
SMILES,MITF primary,FBW7 activator,GPR151 activ,TEAD-YAP block,GPR151 confirm,GPR119 counter
COc1cc(C(Nc2cccc(C)n2)c2ccc3ccc(C)nc3c2O)ccc1O (centres undefined),-6.4,-0.1,5.2*,-0.5,0.4,16.0
Cc1nn(-c2ccc(Nc3ccc(NC(=O)c4cccc(F)c4)cc3)nn2)c(C)c1C,-13.4,0.0,7.6*,-21.9,2.7,14.5
COc1cc(NC(=O)c2sc3nc4n(c(=O)c3c2C)CCCC4)cc(OC)c1OC,-6.2,0.0,11.7*,-8.3,0.4,-1.2
CCOc1cc2oc(=O)cc(CC)c2cc1Cl,3.1,-0.1,-0.1,4.5,.,.
COc1ccc(NC(=O)c2ccc(S(=O)(=O)N3CCc4ccccc4C3)cc2)c2ccccc12,17.5,0.1,1.2,-2.0,.,.
Cc1cc(C)c2c(n1)nn1c(C)c(CCC(=O)Nc3ccc(F)c(Cl)c3)c(C)nc21,-7.3,-0.1,-0.3,-3.4,.,.
CCOC(=O)C(C)Sc1nnc(NC(=O)c2c(F)cccc2Cl)s1 (centres undefined),0.5,-0.2,5.0*,1.7,-0.1,4.0
CCN(CC)C(=O)CN1N=C(c2ccccc2)Cn2c(cc3ccccc32)C1=O,-0.8,-0.1,-0.9,5.7,.,.
c1ccc(CN=C2NN=C(c3ccccc3)CS2)cc1,5.5,-0.1,0.8,-26.9,.,.
Cn1cccc1/C=C1/SC(=S)N(c2ccc(CC(=O)O)cc2)C1=O,-14.3,-0.2,1.3,6.5,.,.
CC(C)(C)OC(=O)N1CCC[C@@H]1C(=O)Nc1ccc2[nH]ncc2c1,19.2,0.0,5.8*,-2.6,-0.2,-6.0
CCCN1CCN(C(=S)NCCc2ccc(OC)c(OC)c2)CC1,5.4,0.0,5.5*,0.9,0.3,-3.9
CC1=C/C(=N\S(=O)(=O)c2ccccc2)C(C)=CC1=O,-13.2,0.0,-0.7,4.2,.,.
O=C(CSc1nnc(-c2ccccc2O)o1)N1CCc2ccccc21,5.9,0.0,6.3*,7.0,0.3,1.3
COc1ccc(OC)c(NC(=O)CSc2nc3n[nH]c(C)c3c(=N)n2-c2cc(Cl)ccc2C)c1,7.0,0.0,11.8*,0.2,0.0,-0.1
Cc1cncc2cccc(NC3CCN(C(=O)[C@H](C)O)CC3)c12,10.7,-0.7,-0.3,4.8,.,.
COc1ccccc1NS(=O)(=O)c1ccc(CN2C(=O)c3cccnc3C2=O)cc1,10.9,0.2,7.3*,11.3,0.1,-3.9
Cc1cc2c(c(=O)n1Cc1cccs1)C(c1ccco1)C(C#N)=C(N)O2 (centres undefined),18.7,0.0,0.8,-3.0,.,.
O=C(Nc1cc(Oc2ccc(F)cc2F)cc([N+](=O)[O-])c1)c1oc(=O)c2ccccc2c1-c1ccccc1,0.9,0.3,5.5*,-8.0,-0.4,7.6
Cn1c(=O)c2c(SCC(=O)O)nc(-c3ccccc3Cl)nc2n(C)c1=O,-2.9,-0.2,4.9*,-2.1,-0.7,0.1
CCOC(=O)COc1ccc2ccccc2c1C=C(C#N)C#N,-0.6,-0.1,1.6,-8.1,.,.
CCN(CC)CCCn1c(-c2ccc(Cl)cc2)cn2c3ccccc3nc12,-2.6,1.4,-0.3,1.8,.,.
CC(=O)Nc1ccc(N2CCCCC2)c(C(=O)Nc2cccc(C)c2)c1,11.9,0.2,-0.5,3.7,.,.
COC(=O)c1c(OCc2ccncc2)cc(=O)n2c1CCN(C(=O)c1ccccc1C)CC2,-19.1,-0.1,5.1*,-17.4,0.9,-2.1
CCOC(=O)C1=CN(c2cc(C)ccc2C)C=C(C(=O)OCC)C1c1cccc(C)c1,-7.3,0.0,0.0,-9.8,.,.
O=C(O)c1ccc2c(c1)C1C=CCC1C(C(=O)O)N2 (centres undefined),25.0,-0.8,-0.4,5.4,.,.
Cc1ccc(N2CC(C(=O)Nc3ccccc3C(=O)NC(C)C)CC2=O)cc1 (centres undefined),-13.5,0.3,6.3*,-4.2,0.2,21.6
Cc1ccc(C(C)C)c(OCC(=O)N/N=C2\CCCC(=O)C2)c1,3.9,0.1,2.0,1.9,.,.
O=C(OC(C(=O)NC1CCCCC1)c1ccncc1)c1ccco1 (centres undefined),3.3,0.1,-1.5,4.0,.,.

# Screening results (PubChem BioAssay)
